Here are results for 29 compounds from PubChem BioAssay AID1688 (National Center for Advancing Translational Sciences (NCATS), 2009).

About 2,400 (1.1%) of roughly 220,000 compounds were called active. Entries that show only a call come without a potency. Another 7% or so got no clear call; they are omitted. The call rests on the fitted dose curve; in most records, active means well fitted inhibition curve with a large enough effect; inconclusive means small, poorly fitted or top-dose-only effect, or effect the other way; inactive means no such curve, though single readings can be large or run the other way. The full list was thinned out, with actives kept by preference.
Potency means the concentration at half of the fitted maximal effect.

This experiment is described as follows: qHTS Multiplex Assay to Identify Dual Action Probes in a Cell Model of Huntington: Aggregate Formation (GFP). Further: nearly all actives have a fitted effect of over 60% in size. The settings on record: PC12 HttQ103-GFP aggregates, Acumen cytometry, 40 h; series mostly up to 9.22 µM. The gist of the method: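 Multiplexed with ATP-based cell death, this channel scores GFP aggregates in PC12 cells expressing inducible HTTex1-Q103-GFP. Induction used 100 nM tebufenozide; compounds were tested in concentration series.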
(In qHTS, concentration-response curves come from the screen itself.)
Regarding `CCC(=O)Nc1cccc(C2=NOC3(C2)C[C@@H](C(N)=O)N(C(=O)c2cc([N+](=O)[O-])cc([N+](=O)[O-])c2C)C3)c1` (some centres undefined), the Potency entry is “inactive”. As for `O=C(CSc1ncn[nH]1)Nc1ccnc2ccccc12`, the figure is 11.2 µM (active). As for `O=C(CSc1nc(-c2ccco2)cc(C(F)(F)F)n1)N1CCc2ccccc2C1`, the entry is “inactive”.

Consider `O=S(=O)(c1ccc(Cl)cc1)N1CCCN(c2ccc(C(F)(F)F)cn2)CC1`, for which the Potency result was “inactive”. For `c1ccc2sc(NN=C3CCCC3)nc2c1` the value was “inactive”. Take `O=C(O)c1cccc(NC(=O)c2cc(-c3cccc(Cl)c3)nc3ccccc23)c1`: the Potency result was “inactive”. In the case of `COc1cc(OC)c(OC)cc1/C=N/Nc1ncnc2c1[nH]c1ccc(C)cc12`, the Potency entry was “inactive”. As for `O=C(Nc1cccc(Cl)c1)Nc1nnc(-c2ccccc2)o1`, the entry is “inactive”; as for `O=C(O)Cc1csc(NC(=O)CSc2nnnn2-c2ccc(O)cc2)n1`, “inactive”; as for `CC(C)CN(CC(C)C)CC(O)CN(c1ccccc1)S(=O)(=O)c1ccccc1[N+](=O)[O-]` (centres undefined), “inactive”. For `O=C(O)c1ccc(/C=N/Nc2nc(N3CCCCC3)nc(N3CCCCC3)n2)cc1` the value was “inactive”; for `NC(=O)c1sc2nc3c(c(-c4ccccc4)c2c1N)CCC3`, 7.08 µM (active).

In the case of `COc1ccc(CS(=O)/C(Cl)=C(/Cl)C(=O)Nc2ccc(OC)nc2)cc1` (centres undefined), the Potency is 5.01 µM (active). For `CC(=O)Nc1ccc(C(=O)/C=C/c2ccc[nH]2)cc1`, the Potency is 11.2 µM (active). For `Oc1ccccc1N1CCN(c2ncnc3sc(-c4ccccc4)cc23)CC1`, the Potency result is “inactive”. As for `O=C(Nc1nncs1)c1cccc(S(=O)(=O)N2CCCCC2)c1`, the entry is “inactive”; as for `CCCCNC(=O)OCCSCCS(=O)(=O)c1ccc(Cl)cc1`, “inactive”; as for `COC(=O)c1ccc(NC(=O)c2ccccc2NS(=O)(=O)c2ccccc2)cc1`, 11.2 µM (active). As for `COc1ccc(NC(=O)C2=NNC(=O)CC2)cc1S(=O)(=O)N1CCCCC1`, the entry is “inactive”; as for `COC(=O)[C@@H]1CC2=CC(=O)CC[C@]2(C)[C@@]23O[C@@H]2C[C@@]2(C)[C@@H](CC[C@@]24CCC(=O)O4)[C@H]13`, “inactive”; as for `O=C(CNC(=O)OCc1ccccc1)Oc1cc2oc(=O)cc(-c3ccccc3)c2cc1Cl`, 7.08 µM (active). As for `Cc1ccc(N=Nc2c(C)[nH]n(-c3ccccc3)c2=O)cc1`, the entry is “inactive”; as for `COc1cccc(OC)c1C(=O)Nc1ccc(Cc2ccncc2)cc1`, “inactive”; as for `O=P(O)(O)OC[C@H](O)CO`, “inactive”. As to `Cc1ccc(NC(=O)c2ccc(CSc3ncnc4nc[nH]c34)cc2)c(C)c1`, the Potency entry is “inactive”. As for `CSC1=NC2(C)CCCCC2C12C=CC(=O)C=C2` (centres undefined), the entry is “inactive”.

As for `C=C(C)CNC(=S)Nc1ccc(S(=O)(=O)Nc2cnc3ccccc3n2)cc1`, the Potency entry is “inactive”.

Take `CCc1cc2c(NC3CCCC3)ncnc2s1`: the Potency result was “inactive”.

With `Cc1nc(SCC(=O)N2CC(=O)Nc3ccccc32)c2c(C)c(C)sc2n1`, the Potency result is “inactive”.
